Results filed as inconclusive are left out. Calls of active or inactive are those of the source. The call rests on the fitted dose curve; in most records, active means well fitted activation curve with a large enough effect; inconclusive means small, poorly fitted or top-dose-only effect; inactive means no such curve, though single readings can be large or run the other way.
These compounds were tested against Relaxin receptor 1 (Homo sapiens) (UniProt Q9HBX9) (assay: qHTS Assay for Agonists of the Relaxin Receptor RXFP1: THP1 Hit Validation). Conditions: THP1-RXFP1 cells, cAMP TR-FRET, 30 min; series mostly up to 115 µM.
Relaxin receptor 1 (Homo sapiens), sequence (Q9HBX9 whole entry, looked up): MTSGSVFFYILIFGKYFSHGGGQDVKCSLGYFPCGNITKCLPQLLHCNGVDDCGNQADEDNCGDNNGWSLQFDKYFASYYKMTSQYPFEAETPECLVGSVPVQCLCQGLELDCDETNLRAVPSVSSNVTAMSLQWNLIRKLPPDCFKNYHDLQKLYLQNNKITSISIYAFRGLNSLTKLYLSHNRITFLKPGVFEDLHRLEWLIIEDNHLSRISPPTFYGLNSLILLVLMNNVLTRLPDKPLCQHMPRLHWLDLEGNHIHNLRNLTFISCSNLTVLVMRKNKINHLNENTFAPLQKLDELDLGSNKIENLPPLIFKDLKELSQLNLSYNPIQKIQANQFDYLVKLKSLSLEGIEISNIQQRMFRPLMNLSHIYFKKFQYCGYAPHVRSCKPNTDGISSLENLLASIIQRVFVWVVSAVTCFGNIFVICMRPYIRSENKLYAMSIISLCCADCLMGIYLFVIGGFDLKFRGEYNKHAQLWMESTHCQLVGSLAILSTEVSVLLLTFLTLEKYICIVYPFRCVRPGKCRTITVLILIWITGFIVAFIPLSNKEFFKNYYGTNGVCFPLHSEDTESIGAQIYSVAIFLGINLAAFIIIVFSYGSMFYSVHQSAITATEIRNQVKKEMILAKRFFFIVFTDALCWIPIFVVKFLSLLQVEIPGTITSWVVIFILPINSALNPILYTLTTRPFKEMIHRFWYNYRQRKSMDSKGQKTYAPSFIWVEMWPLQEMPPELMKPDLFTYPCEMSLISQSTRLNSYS
Procedure, shortened: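 RXFP1-THP1 cells, 2000/well, + Ro 20174 (PDE4 inhib.); cpd 30 min 37C. Lysis + cAMP-d2/anti-cAMP cryptate, 30 min RT, HTRF 665/615. Norm: buffer vs 29 nM porcine relaxin; Hill EC50.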
With O=C(OCc1nc2ccsc2c(=O)[nH]1)c1cccc(S(=O)(=O)N2CCOCC2)c1 the Potency was 43.6 µM (active).
For CN(C)S(=O)(=O)c1ccc(C(=O)OCC(=O)Nc2cccnc2Cl)cc1, the Potency was 19.4 µM (active).
With COc1ccc(Nc2ncc(C#N)c(N)n2)c(OC)c1 the Potency was “inactive”.
In the case of Cc1ccc(-n2c(=S)[nH]c3sc4c(c3c2=O)CCC4)cc1, the Potency is reported as 8.68 µM (active).
With COC(=O)C(C)Sc1ccc2nnc(-c3ccccc3)n2n1 (centres undefined) the Potency was “inactive”.
In the case of O=c1c2ccccc2cnn1Cc1n[nH]c(=S)n1-c1ccc(F)c(Cl)c1, the Potency is reported as 12.3 µM (active).
For O=C(Nc1ccccc1C(=O)Nc1ccccc1)c1ccco1, the Potency was “inactive”.
For CC(C)C(=O)Nc1ccc(Nc2ccccc2)cc1, the Potency was “inactive”.
With O=C(O)c1cc(-c2ccco2)nc2ccc(Br)cc12 the Potency was 19.4 µM (active).
With Cc1ccccc1NC(=O)CNc1ccccc1C(=O)NCc1ccco1 the Potency was “inactive”.
For N#Cc1c(N)nc(SCC(=O)C23CC4CC(CC(C4)C2)C3)c(C#N)c1-c1ccc(Cl)cc1, the Potency was 12.3 µM (active).
With C=CCOc1c(Cl)cc(CNc2ccc(N(C)C)cc2)cc1OC the Potency was “inactive”.
With CCc1nnc(NC(=O)CSc2nc(C)nc3c2c(=O)n(C)c(=O)n3C)s1 the Potency was 10.9 µM (active).
In the case of COc1ccc(/C=C2/SC(=O)N(CCC(=O)Nc3ccc(C)cc3)C2=O)cc1OC, the Potency is reported as “inactive”.
With O=C(Nc1ccccc1C(=O)N1CCNCC1)c1ccco1 the Potency was “inactive”.
For COc1ccc(C(C)=O)cc1Cn1cnc2c(cnn2C)c1=O, the Potency was 13.8 µM (active).
In the case of Nc1nnc(CC(=O)N/N=C/c2ccc(-c3ccc(Cl)cc3Cl)o2)s1, the Potency is reported as “inactive”.
For COC(=O)c1sc(N2C(=O)C(O)=C(C(=O)c3ccc(C)o3)C2c2ccc(F)cc2)nc1C (centres undefined), the Potency was 2.75 µM (active).
With O=C(Nc1ccccc1C(=O)NC1CCCCC1)c1ccco1 the Potency was “inactive”.
With S=c1nc[nH]c2c1[nH]c1ccc(Cl)cc12 the Potency was 1.55 µM (active).
With CC(C(=O)OCC(=O)N(C)C1(C#N)CCCCC1)N1C(=O)c2ccccc2C1=O (centres undefined) the Potency was 15.4 µM (active).
COc1cccc(CNC(=O)c2ccc(CS(=O)Cc3ccc(C)cc3)o2)c1 (centres undefined) was tested, and the Potency was “inactive”.
CC(C)c1ccccc1NC(=O)c1ccccc1NC(=O)C1CCCCC1 was tested, and the Potency was “inactive”.
For O=C(O)CNC(=O)c1ccccc1NC(=O)c1ccco1, the Potency was “inactive”.
COc1ccc(CN2C(=O)c3cccnc3C2=O)cc1S(=O)(=O)NC1CCCCC1 was tested, and the Potency was 19.5 µM (active).
CN(C)S(=O)(=O)c1cccc(COc2ncnc3c(Cl)cc(Cl)cc23)c1 was tested, and the Potency was 5.49 µM (active).
For Cc1ccc(-n2nnc3c(=O)n(CC(=O)NCC4CCCO4)cnc32)cc1 (centres undefined), the Potency was 15.5 µM (active).
With COc1ccc(Cl)cc1-c1n[nH]c(=S)o1 the Potency was 6.15 µM (active).
Cc1cc(C)c(C(=O)CSc2n[nH]c(=O)n2C2CC2)cc1C was tested, and the Potency was “inactive”.
With O=C(Nc1ccccc1C(=O)NCc1ccco1)c1ccco1 the Potency was “inactive”.
For CC1CCCCN1C(=O)c1ccccc1NC(=O)c1ccco1 (centres undefined), the Potency was “inactive”.
In the case of Cc1cc2nc3ccc(=[N+](C)C)cc-3sc2cc1N, the Potency is reported as “inactive”.
CCOC(=O)CNC(=O)CSc1ccc2nnc(-c3cccnc3)n2n1 was tested, and the Potency was “inactive”.
In the case of CC1CCN(S(=O)(=O)c2ccc3nc(N4CCN(c5ccccc5)CC4)ccc3c2)CC1, the Potency is reported as 15.4 µM (active).
In the case of O=C(O)CSc1ccnc2cc(Cl)ccc12, the Potency is reported as 21.8 µM (active).
In the case of COC(=O)Cn1cnc2c(C#N)c3n(c2c1=O)CCCCC3, the Potency is reported as 8.7 µM (active).
For CCOc1ccc2cc(C#N)c(SCC(=O)NC(C)CC)nc2c1 (centres undefined), the Potency was 6.9 µM (active).
In the case of O=[N+]([O-])c1cc2c(c(CSc3nnc4ccccn34)c1)OCOC2, the Potency is reported as 13.8 µM (active).
With CCN(CC)C(=O)c1cc(Cl)ccc1NC(=O)c1ccco1 the Potency was “inactive”.
Further: nearly all actives have a fitted effect of over 60% in size.
Potency means the concentration at half of the fitted maximal effect.
